ChEMBL document CHEMBL3988442, “University of Dundee, Small-Polar-MMV Screening Library” (2021)
About 13,000 (27%) of roughly 48,000 compounds showed an effect of 50% or more. Some of the results follow.

test system: Wolbachia pipientis; assay: Anti-Wolbachia Cell-Based Screen; format: functional; set-up: scale not given: in the data most compounds retested in dose-response had high values; details: 5 µM

Row | Structure (SMILES) | Percent Effect [%]
1 | CCC(CC)(CNC(=O)OC(C)(C)C)NC(=O)C1CCCO1 (stereo not drawn) | -2.751
2 | Cc1cc(C)n(CC(=O)N2CCCCC2CCc2cccs2)c(=O)n1 (stereo not drawn) | 103.5
3 | CCn1ncc2c1CN(CCc1cccc(Cl)c1)CC2COC.O=C(O)C(F)(F)F.O=C(O)C(F)(F)F (stereo not drawn) | 128.6
4 | CN(C)C(=O)c1cccc(Nc2cnn(C)c2)c1 | -3.903
5 | CC(C)NC(=O)[C@@H]1C[C@@H](N)CN1C(=O)CCSCc1ccc(F)cc1 | -8.578
6 | CCc1n[nH]c(C2CN(C(=O)c3cc4c(s3)CCCC4)CCO2)n1 (stereo not drawn) | -2.74
7 | CCSCCC(C)N(C)C(=O)c1cc(C)no1 (stereo not drawn) | -5.306
8 | CCn1cc(CN2CCC(CN3CCCCC3)CC2)cc1C#N | -0.8018
9 | Cc1cc(CN2C[C@H](N3CCOCC3)[C@@H]3OCCC[C@@H]32)oc1C.O=C(O)C(F)(F)F.O=C(O)C(F)(F)F | -6.636
10 | CCc1cc(NCCc2ccc(O)cc2)n2nccc2n1 | 12.11
11 | O=C(O)C(F)(F)F.c1ccc(CCNCC2Cn3nncc3CO2)cc1 (stereo not drawn) | -6.101
12 | CCc1cnc(CNC(=O)N2CCCC(c3ncc[nH]3)C2)s1 (stereo not drawn) | -16.47
13 | Cc1nn(CN(CC2CCOC2)C2CC2)c(=O)c2ccccc12 (stereo not drawn) | -4.031
14 | CC(=O)Nc1cccc(CN2CCN(C3=NCC(C)(C)S3)CC2)c1 | 100.4
15 | O=S(=O)(NCC(c1ccsc1)N1CCCCCC1)c1cccs1 (stereo not drawn) | 116.8
16 | O=C(CCn1cccn1)NCCOc1cccc(Cl)c1 | 87.31
17 | CCc1c(C)nc2n(c1=O)CC(C(=O)Nc1nccs1)CS2 (stereo not drawn) | 17.24
18 | COC1CCN(C(=O)Nc2cc(C(F)(F)F)c[nH]c2=O)CC1 | 107.9
19 | Cc1n[nH]c(C)c1CNCC(O)c1ccc(F)c(F)c1 (stereo not drawn) | -7.93
20 | CN(CCCOc1ccccc1)Cc1nccn1C | -7.331
21 | Cc1nn(C)c2ncc(NC(=O)N(C)Cc3cc(Cl)cn3C)cc12 | -3.854
22 | CC(C)N1CC[C@H]2[C@H](C[C@@H](Cn3cncn3)N2c2nccs2)C1.O=C(O)C(F)(F)F.O=C(O)C(F)(F)F | 110.1

Row | Structure (SMILES) | Percent Effect [%]
23 | Cn1nc(Cn2cccc2)c2c1CN(Cc1ccoc1)C2.O=C(O)C(F)(F)F | -1.566
24 | CC(CNC(=O)CCc1ccccn1)c1ccsc1 (stereo not drawn) | 1.276
25 | COc1ccccc1C(C(=O)O)N1CCCN(C2CCCC2)CC1 (stereo not drawn) | -24.96
26 | CC(C)Cc1cn(C2CCN(C(C)CC3CC3)CC2)nn1 (stereo not drawn) | 4.944
27 | CC1CCN(S(=O)(=O)NCC2CCOc3ccccc3C2)CC1 (stereo not drawn) | -7.362
28 | CCc1nc2n(n1)CC(NCc1nc(C)c(C)o1)CC2 (stereo not drawn) | -17.82
29 | CC(C)(C)OC(=O)N1CSC[C@@H]1C(=O)NCc1ccsc1 | -2.991
30 | COc1c(C)cnc(CN2CCC(N(C)C(=O)C3CC3)CC2)c1C | 110.7
31 | c1cnnc(N2CCCC2CNCc2cc[nH]n2)c1 (stereo not drawn) | 6.061
32 | Cc1n[nH]c(CN2CCN(CC3CC3)[C@@H]3CS(=O)(=O)C[C@@H]32)n1 | 6.272
33 | Cc1cc(C)n(CCNCc2cc(-c3ccccc3)c[nH]c2=O)n1 | 81.59
34 | CN(CCNC(=O)NCc1ccncc1)C1CCCC1 | 0.2327
35 | O=C1N[C@@H]2CCN(C(=O)C3CC3)[C@@H]2C(=O)N1c1ccc(F)cc1 | -5.922
36 | Cc1cc(C)nc(C2CCN(C(=O)CO)CC2)n1 | 128.5
37 | CCc1nccn1C1CCCN(C(=O)c2cn3cccnc3n2)C1 (stereo not drawn) | -0.7445
38 | Cc1ccc2c(c1)OC(C)CN2C(=O)c1c[nH]c(C)cc1=O (stereo not drawn) | 100.7
39 | COCCc1noc(C2CCN(S(=O)(=O)c3cccs3)CC2)n1 | -5.417
40 | CCCS(=O)(=O)c1ccc(N2CCN(c3ccccn3)CC2)nn1 | 2.245
41 | COCCN1CCCC1c1ccnc(-c2ccccc2)n1 (stereo not drawn) | 120.2
42 | COCC(=O)N1CCCn2c(CN3CCCC3)nnc2C1 | 85.92
43 | Cc1cc(C)c(CNC(=O)N2CCCC2c2cc(C)on2)c(=O)[nH]1 (stereo not drawn) | 104.6
44 | COc1ccc(CN(C)[C@@H]2COC[C@H]2c2ccc(F)cc2)cc1.O=C(O)CC(O)(CC(=O)O)C(=O)O | 117.4

Row | Structure (SMILES) | Percent Effect [%]
45 | COc1ccc(F)cc1C(=O)Nc1nnc(C)s1 | 1.67
46 | c1cc(CN2CCCCC2)cc(NCc2cc[nH]n2)c1 | 0.9619
47 | CC(C)c1ncncc1C(=O)N1CCN(Cc2cscn2)CC1 | -5.142
48 | Cc1ccc(N2CCCC(NC(=O)Nc3cnn(C)c3)C2=O)cc1 (stereo not drawn) | 10.21
49 | COC(=O)c1sccc1S(=O)(=O)N1CCc2c(ncnc2N(C)C)C1 | -35.5
50 | CN(C)C(=O)Cn1cc(C#N)c(=O)c2cc(Br)ccc21 | -22.43
51 | O=C(NCc1ccccc1)N1CCC(Oc2ncccc2Cl)CC1 | 6.296
52 | Cc1cc2nc(CO[C@H]3CN(C4CCC4)C[C@H]3F)[nH]c2cc1C | -5.771
53 | OCCN1CCN(Cc2coc(-c3ccccc3)n2)CC1 | 106.5
54 | Cc1ccn(CC(=O)N2CC[C@@H](c3ccc4ccccc4c3)[C@H](O)C2)n1 | 0.6829
55 | Cc1ccsc1-c1nccn1CCS(C)(=O)=O | -15.8
56 | Cn1c(Cn2ncc(N3CCCC3)cc2=O)nc2ccccc21 | 114.5
57 | O=C(c1cccc(=O)[nH]1)N(Cc1ccsc1)CC1CCCO1 (stereo not drawn) | -26.62
58 | Cc1nc(-c2ccccc2)n(CC(=O)NC2CCCCC2)n1 | 105.1
59 | O=C1N[C@@H]2CCN(C(=O)N3CCOCC3)[C@@H]2C(=O)N1Cc1ccccc1 | 7.346
60 | CCC(=O)N(CCC(=O)O)Cc1ccc(F)c(F)c1 | 121.4
61 | CC1=C[C@@H](CN2CCC(CO)CC2)[C@H](C(C)C)C[C@H]1Cc1nnc(C)o1 | -9.335
62 | O=S(=O)(NC1CCCN(c2ncccn2)C1)N1CCCCCC1 (stereo not drawn) | -17.91
63 | CC(C)N(CC(N)=O)C(=O)c1cc(F)ccc1N1CCN(C)CC1 | 95.17
64 | CCc1nc(C2CCCN2CC(=O)Nc2nnc(C)s2)no1 (stereo not drawn) | 78.74
65 | CC1c2ncc(Cn3cccn3)n2CCN1S(=O)(=O)C1CC1 (stereo not drawn) | 92.87
66 | CCN(C(=O)c1ccc2nncn2c1)C(C)Cc1ccc(OC)cc1 (stereo not drawn) | 0.4912

Row | Structure (SMILES) | Percent Effect [%]
67 | Cc1cccc(-c2ccc(C(=O)NCC3CCCO3)c(=O)[nH]2)c1 (stereo not drawn) | 118.6
68 | CC(C)N1CCC(Nc2ccn(CCC#N)n2)C1=O (stereo not drawn) | 1.087
69 | Cc1cnn(CCC(=O)Nc2ccc(F)cc2OCC2CC2)c1 | -3.72
70 | CSc1nnc(CC2CCN(C(=O)Cc3ccncc3)CC2)n1C | -0.6807
71 | Cc1ncsc1CCN(C)C(=O)CN1CCCCC1=O | 17.08
72 | Cn1nc(CN2CCC(c3ccncc3)CC2)c2c(Cl)cccc21 | -3.245
73 | Cc1ccc(CN(C)C)cc1NC(=O)C1CC1 | -4.043
74 | O=C(CCN1C(=O)CCC1=O)Nc1cnn(-c2ccccc2Cl)c1 | -6.016
75 | Cc1ccc(CN2CC3(CCN(C(=O)Cc4ccc(Cl)cc4)C3)C2)o1 | 100.7
76 | NC(=O)CN1CC2(CCC1=O)CCN(Cc1ccc(F)cc1Cl)CC2 | 0.9976
77 | CC(NC(=O)COc1ccccc1I)C1CC1 (stereo not drawn) | 10.59
78 | Cn1nnc(NCc2ccccc2OCc2ccc(Cl)cc2)n1 | 119
79 | Cc1ccc(-c2nc(C3CCN(C(=O)c4ccn(C)n4)CC3)no2)cn1 | 126.5
80 | c1cc(C2CCCN2CC2CCCCC2)n[nH]1 (stereo not drawn) | 159.6
81 | CCN(CC)C1CCN(c2nccc(C3CCCC3)n2)C1 (stereo not drawn) | 2.281
82 | COc1ccccc1OCc1cc(C(=O)N2C[C@H](O)[C@@H](N(C)C)C2)n[nH]1 | 14.49
83 | CCNc1ncc(C(=O)NC(c2ccccc2)c2ccco2)cn1 (stereo not drawn) | -3.465
84 | CN1CCCCC1Cc1nc(Cc2cccc(F)c2)no1 (stereo not drawn) | 9.056
85 | CC(NC(=O)Nc1cccnc1N1CCOCC1)c1ccccn1 (stereo not drawn) | -6.169
86 | Cc1c(Cl)cccc1OCC(=O)NC1(C#N)CCSC1 (stereo not drawn) | -5.269
87 | COc1ncccc1CNCc1c(C)nn(C)c1N(C)C | 96.94
88 | CN1C(=O)[C@H]2CC[C@@H]1CN(C(=O)Nc1cccc3ccccc13)C2 | 3.863

Row | Structure (SMILES) | Percent Effect [%]
89 | Cn1ncc2c(NCC3CCS(=O)(=O)C3)nc(-c3ccncc3)nc21 (stereo not drawn) | 10.96
90 | Cc1cc(CN(C)C(=O)c2cc3c([nH]c2=O)CCCC3=O)no1 | -8.225
91 | NS(=O)(=O)N1CCC(CSc2ccccc2)C1 (stereo not drawn) | -8.118
92 | COCc1nc(C2CC2)nn1-c1cccc(F)c1 | -12.44
93 | CCc1nnc(CN(C)Cc2cccc(C(=O)Nc3ccnn3C)c2)o1 | -8.218
94 | CSCCNC(=O)c1coc(COc2ccc3sc(C)nc3c2)n1 | -17.64
95 | CCOCCN1CCN(Cc2cccc(C(=O)N(C)C)c2)CC1 | -1.534
96 | CN(CCN(C)S(=O)(=O)CC1CCOCC1)c1ccccc1 | -10.63
97 | CC(CCN1CCOCC1)NC(=O)c1cccc(C(F)(F)F)c1F (stereo not drawn) | -6.149
98 | CC(C)CN1CC(c2nc(CCc3ccccc3)n[nH]2)CC1=O (stereo not drawn) | 6.531
99 | COCC(=O)N1CCC2(CC1)c1ccccc1[C@@H](N1CCSCC1)[C@@H]2O | 1.916
100 | CSCc1noc(CN2CCC3(CC2)CC(=O)N(CC(C)C)C3)n1 | 6.142
101 | CCn1nc(C)cc1C(=O)N1CCCN(CCCc2ccccc2)CC1 | 0.5946
102 | CN(Cc1nc2ccccc2[nH]1)C(=O)CN(C)c1ccccc1 | -21.88
103 | CC(=O)N1CCc2c(nc(N(C)C)nc2NC(C)Cc2cccs2)C1 (stereo not drawn) | 16.87
104 | CN(CC(F)(F)F)C(=O)C1CSCN1C(=O)OC(C)(C)C (stereo not drawn) | 6.249
105 | O=C(c1ccc2[nH]ccc2c1)N1CCCSCC1CN1CCCC1 (stereo not drawn) | 105.2
106 | CCOC(=O)NC1CCCN(Cc2ccc(-n3cncn3)c(C)c2)C1 (stereo not drawn) | 8.303
107 | CCS(=O)(=O)N1Cc2c(Cn3ccnc3)nn(C(C)C)c2C1 | 9.692
108 | CNC(=O)C(C)S(=O)(=O)Cc1csc(-c2cccs2)n1 (stereo not drawn) | -15.96
